The values that follow come from PubChem BioAssay (NCATS).

Assay [1] addresses Lethal(3)malignant brain tumor-like protein 1 (Homo sapiens) (UniProt Q9Y468). The experiment in a line: qHTS Assay for the Inhibitors of L3MBTL1: Hit Validation (AID 540279). Also: potency is read from the fitted curve at half-maximal effect; nearly all actives have a fitted effect of over 70% in size. The settings on record: L3MBTL1 methyl-lysine binding inhibition, biochemical qHTS. The gist of the method:
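L3MBTL1 (50 nM final) preformed 30 min with biotinylated H3(1-15)K9me1 peptide (75 nM), then compound 30 min at room temperature. Streptavidin donor and nickel chelate acceptor AlphaScreen beads (10 ug/mL each final) added for 30 min before read.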
For orientation: Quantitative high-throughput screening tests each substance at several concentrations.

For assay [2], the target named is DNA polymerase iota (Homo sapiens) (UniProt Q9UNA4). The experiment in a line: qHTS for Inhibitors of Polymerase Iota: Confirmatory Assay for Cherry-picked Compounds (AID 720496). Also: potency is read from the fitted curve at half-maximal effect. As to conditions: Pol iota primer extension, TAMRA/BHQ fluorescence. An outline of the steps:
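Human Pol iota (10 nM) was preincubated 15 min at room temperature with compound, then started with 50 nM TAMRA/BHQ-2 quenched primer-template substrate. Fluorescence (ex 525/em 598 nm) was read at 0 and 10 min.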

The target in assay [3] is DNA polymerase kappa (Homo sapiens) (UniProt Q9UBT6). The experiment in a line: qHTS for Inhibitors of Polymerase Kappa: Confirmatory Assay for Cherry-picked Compounds (AID 720501). Also: potency is read from the fitted curve at half-maximal effect. The settings on record: purified Pol-kappa, fluorescent strand-displacement substrate. An outline of the steps: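 10 nM human Pol-kappa was preincubated with compound 15 min at room temperature, then 50 nM (final) primer/template substrate with TAMRA-labeled reporter strand and BHQ-2-labeled template added. Fluorescence (Ex 525, Em 598 nm) read at 0 and 10 min.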

For assay [4], the target named is Rap guanine nucleotide exchange factor 3 (Homo sapiens) (UniProt O95398). The assay is described as follows: Confirmatory qHTS for antagonist of cAMP-regulated guanine nucleotide exchange factor 3 (EPAC1) (AID 1645880). Also: nearly all actives have a fitted effect of over 55% in size. Also: potency is read from the fitted curve at half-maximal effect.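 As to activity, negative = inhibition: plate controls were DMSO only for no effect and full effect of the ATA control for full effect.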 The settings on record: EPAC1 Rap1B-BODIPY-GDP exchange, fluorescence; activity, negative = inhibition: at 115 µM (top of the series). The gist of the method:
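Nucleotide exchange uses 100 nM EPAC1, 250 nM RAP1B-BODIPY-GDP and 50 uM GDP, with compounds in a concentration-titration series. After 5 min at room temperature, fluorescence (480 nm ex/540 nm em) is read every 5 min for 30 min. Data are normalized to control ATA and DMSO.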

Assay [5] shares this target. The experiment in a line: Confirmatory qHTS for agonist of cAMP-regulated guanine nucleotide exchange factor 3 (EPAC1) (AID 1645881).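 Also: EPAC1 catalysed release of BODIPY-GDP from Rap1B seen as fluorescence loss; 100% = effect of cAMP agonist control; nearly all actives have a fitted effect of over 75% in size.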
The target in assay [6] is Rap guanine nucleotide exchange factor 4 (Homo sapiens) (UniProt Q8WZA2). The assay is described as follows: Confirmatory qHTS for agonist of cAMP-regulated guanine nucleotide exchange factor 4 (EPAC2) (AID 1645884).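 Also: nucleotide exchange releases bodipy-GDP from Rap1 and this lowers its fluorescence; % is scaled to controls: 0 for no effect and ±100 for the full control effect; nearly all actives have a fitted effect of over 65% in size.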
Assay [7] shares this target. The assay is described as follows: Confirmatory qHTS for antagonist of cAMP-regulated guanine nucleotide exchange factor 4 (EPAC2) (AID 1645885). Also: nearly all actives have a fitted effect of over 25% in size. Also: potency is read from the fitted curve at half-maximal effect. As to activity change, negative = inhibition: % is scaled to controls: 0 for no effect and ±100 for the full control effect.
Assay [8] addresses Rap guanine nucleotide exchange factor 3 (Homo sapiens) (UniProt O95398). The assay is described as follows: Counterscreen qHTS for antagonist of cAMP-regulated guanine nucleotide exchange factor 3 (EPAC1) (AID 1645888).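 Also: fluorescence loss as bound BODIPY-GDP is released from Rap1B; % of control where 0% means no effect.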 The gist of the method: (§1)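 Rap1B–BODIPY-GDP (250 nM) with 50 uM GDP; compounds pin-transferred to 9.74 nM–152 uM final (activator) or from 7.32 nM upwards (inhibitor). Fluorescence Ex/Em 480/540 nm read at 5 and 30 min, then after adding cAMP or buffer, at room temperature.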
A general note: A counterscreen serves to expose hits that act by an unwanted route or on another target.

Assay [9] has the same target. The assay is described as follows: Counterscreen qHTS for agonist of cAMP-regulated guanine nucleotide exchange factor 3 (EPAC1) (AID 1645889). Also: % of control where 0% means no effect; nearly all actives have a fitted effect of over 40% in size. An outline of the steps: as §1
Assay [10] in a line: qHTS for Inhibitors of the vitamin D receptor (VDR): Hit Validation using a Texas Red Assay (AID 602201). Also: % is scaled to controls: 0 for no effect and ±100 for the full control effect. The gist of the method:
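Fluorescence polarization with 1.5 uM VDR-LBD, LG19078 and 7 nM Texas Red (final). After 2 hours at ambient temperature, read at Ex 595 nm/Em 615 nm.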

Assay [11] in a line: qHTS for Inhibitors of Plasmodium falciparum (DD2) proliferation (AID 504314).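 Also: parasite DNA measured by SYBR Green fluorescence after red cell lysis; plate controls were DMSO vehicle for no effect and artemisinin wells for full effect.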 An outline of the steps: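 Erythrocytes infected with P. falciparum Dd2 (0.3% parasitemia, 2.5% hematocrit) exposed to compound 72 h at 37C, 5% CO2. Parasite DNA quantified by SYBR Green fluorescence after saponin/Triton lysis overnight; normalized to 0.29 uM artemisinin and DMSO.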
Assay [12] can be described thus: qHTS for Inhibitors of Plasmodium falciparum (GB4) proliferation (AID 504315).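 Also: 0% = DMSO vehicle and -100% = 0.29 µM artemisinin control; nearly all actives have a fitted effect of over 50% in size.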 The gist of the method:
(§2)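 Erythrocytes infected with P. falciparum line (0.3% parasitemia, 2.5% hematocrit final) incubated with compounds 72 h at 37 °C, 5% CO2; SYBR Green lysis buffer added, fluorescence read next day. Normalized to 0.29 uM artemisinin and DMSO.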

Assay [13] can be described thus: qHTS for Inhibitors of Plasmodium falciparum (7G8) proliferation (AID 504316).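 Also: 0% = DMSO vehicle and -100% = 0.29 µM artemisinin full kill; nearly all actives have a fitted effect of over 65% in size.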 An outline of the steps: as §2
The nature of assay [14]: qHTS for Inhibitors of Plasmodium falciparum (HB3) proliferation (AID 504318).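 Also: 0% = DMSO vehicle and -100% = artemisinin control; nearly all actives have a fitted effect of over 60% in size.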 An outline of the steps: as §2
Assay [15] can be described thus: qHTS for Inhibitors of Plasmodium falciparum (CP250) proliferation (AID 504320).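 Also: plate controls were DMSO vehicle for no effect and 0.29 µM artemisinin control for full effect.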 An outline of the steps:
as §2

Assay [16] is described as follows: AP1 Signaling Pathway (AID 357; active = well fitted curve in either direction with a large enough effect, not every such curve was filed as active;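 also: ME-180 reporter cells stimulated with EGF at its EC50 level; % is scaled to controls: 0 for no effect and ±100 for the full control effect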). The settings on record: ME-180 (cervical carcinoma) AP-1-bla reporter, EGF-induced, beta-lactamase ratio, 5 h; at 7.69 µM (top of the series) unless noted. The gist of the method: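 A ratiometric CCF4 readout (405 nm excitation; 460 and 530 nm emission) quantified AP-1-driven beta-lactamase in ME-180 cells after 5 h with compound and EC50 EGF; AC50 values were derived for activators and inhibitors.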

Assay [17] in a line: NFAT Signaling Pathway (AID 444; active = well fitted curve in either direction with a large enough effect, not every such curve was filed as active;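 also: carbachol stimulus at about its EC50 of 1 µM final; % is scaled to controls: 0 for no effect and ±100 for the full control effect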). The settings on record: Jurkat NFAT-bla M1, carbachol, beta-lactamase ratio, 5 h; at 7.69 µM (top of the series) unless noted. An outline of the steps:
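Jurkat cells with NFAT-driven β-lactamase reporter and co-expressed M1 receptor, stimulated with carbachol (final 1 uM, ~EC50), compound titration, 5 h at 37 °C. CCF4 loaded 1 h at RT; 460/530 nm ratio gave %activity and AC50.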

For assay [18], the target named is Glucocorticoid receptor (Homo sapiens) (UniProt P04150). The assay is described as follows: GR-GFP Redistribution (AID 450;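 active = compounds whose dose series gives a full or clear partial fitted curve of increased nuclear translocation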; also: potency is read from the fitted curve at half-maximal effect). The settings on record: U2OS GR-GFP nuclear translocation, laser cytometry, 2 h.
In assay [19] the target is Tumor susceptibility gene 101 protein (Homo sapiens) (UniProt Q99816). The assay is described as follows: qHTS Assay for Iinhibitors of HIV-1 Budding by Blocking the Interaction of PTAP/TSG101: Hit Validation (AID 651600). Also: % is scaled to controls: 0 for no effect and ±100 for the full control effect; nearly all actives have a fitted effect of over 70% in size. The gist of the method: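 FITC-PTAP peptide (50 nM final) binding to Tsg101 binding domain (10 uM final) was measured by polarization after 20 min at r.t. with compounds, in 10 mM HEPES pH 7.5 buffer with 0.15 M NaCl and 0.01% Tween 20.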

Values without a mark were called inactive. Results filed as inconclusive are left out. Some of the results follow. The source made the active and inactive calls. Unless noted, calls follow the shape of the dose curve; as a rule, active = well fitted curve in the direction sought with a large enough effect; inconclusive = small, poorly fitted or top-dose-only effect, or another doubt; inactive = no such curve, though single readings can be large; an effect the other way counts as inactive or inconclusive. Where only a bound is given, the exact number is not on record here.

Chain of Rap guanine nucleotide exchange factor 3 (Homo sapiens) (O95398 whole entry, looked up): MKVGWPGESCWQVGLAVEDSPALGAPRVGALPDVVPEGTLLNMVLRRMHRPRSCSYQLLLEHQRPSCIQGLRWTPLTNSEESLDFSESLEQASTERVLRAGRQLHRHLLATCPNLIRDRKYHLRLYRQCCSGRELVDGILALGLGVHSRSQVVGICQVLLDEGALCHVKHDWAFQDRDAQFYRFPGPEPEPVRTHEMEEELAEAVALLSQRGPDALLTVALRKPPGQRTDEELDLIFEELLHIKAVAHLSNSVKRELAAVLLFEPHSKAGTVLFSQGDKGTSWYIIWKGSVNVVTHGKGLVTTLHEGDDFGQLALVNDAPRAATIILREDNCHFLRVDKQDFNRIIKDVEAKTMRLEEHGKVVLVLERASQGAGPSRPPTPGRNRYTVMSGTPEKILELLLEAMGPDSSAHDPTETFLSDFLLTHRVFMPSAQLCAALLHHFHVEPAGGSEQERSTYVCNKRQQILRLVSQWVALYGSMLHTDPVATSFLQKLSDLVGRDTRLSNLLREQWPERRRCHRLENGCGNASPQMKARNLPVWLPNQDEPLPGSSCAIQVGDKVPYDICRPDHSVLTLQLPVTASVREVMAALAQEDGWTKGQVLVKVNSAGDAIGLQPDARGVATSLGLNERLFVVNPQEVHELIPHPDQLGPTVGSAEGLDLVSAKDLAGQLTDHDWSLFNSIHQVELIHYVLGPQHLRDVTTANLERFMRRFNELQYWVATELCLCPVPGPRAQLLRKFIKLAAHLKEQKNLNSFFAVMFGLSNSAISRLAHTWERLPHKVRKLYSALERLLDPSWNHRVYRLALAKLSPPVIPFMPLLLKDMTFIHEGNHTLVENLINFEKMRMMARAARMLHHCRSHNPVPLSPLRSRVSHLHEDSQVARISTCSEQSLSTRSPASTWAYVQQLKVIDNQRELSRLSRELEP
Chain of Rap guanine nucleotide exchange factor 4 (Homo sapiens) (Q8WZA2 whole entry, looked up): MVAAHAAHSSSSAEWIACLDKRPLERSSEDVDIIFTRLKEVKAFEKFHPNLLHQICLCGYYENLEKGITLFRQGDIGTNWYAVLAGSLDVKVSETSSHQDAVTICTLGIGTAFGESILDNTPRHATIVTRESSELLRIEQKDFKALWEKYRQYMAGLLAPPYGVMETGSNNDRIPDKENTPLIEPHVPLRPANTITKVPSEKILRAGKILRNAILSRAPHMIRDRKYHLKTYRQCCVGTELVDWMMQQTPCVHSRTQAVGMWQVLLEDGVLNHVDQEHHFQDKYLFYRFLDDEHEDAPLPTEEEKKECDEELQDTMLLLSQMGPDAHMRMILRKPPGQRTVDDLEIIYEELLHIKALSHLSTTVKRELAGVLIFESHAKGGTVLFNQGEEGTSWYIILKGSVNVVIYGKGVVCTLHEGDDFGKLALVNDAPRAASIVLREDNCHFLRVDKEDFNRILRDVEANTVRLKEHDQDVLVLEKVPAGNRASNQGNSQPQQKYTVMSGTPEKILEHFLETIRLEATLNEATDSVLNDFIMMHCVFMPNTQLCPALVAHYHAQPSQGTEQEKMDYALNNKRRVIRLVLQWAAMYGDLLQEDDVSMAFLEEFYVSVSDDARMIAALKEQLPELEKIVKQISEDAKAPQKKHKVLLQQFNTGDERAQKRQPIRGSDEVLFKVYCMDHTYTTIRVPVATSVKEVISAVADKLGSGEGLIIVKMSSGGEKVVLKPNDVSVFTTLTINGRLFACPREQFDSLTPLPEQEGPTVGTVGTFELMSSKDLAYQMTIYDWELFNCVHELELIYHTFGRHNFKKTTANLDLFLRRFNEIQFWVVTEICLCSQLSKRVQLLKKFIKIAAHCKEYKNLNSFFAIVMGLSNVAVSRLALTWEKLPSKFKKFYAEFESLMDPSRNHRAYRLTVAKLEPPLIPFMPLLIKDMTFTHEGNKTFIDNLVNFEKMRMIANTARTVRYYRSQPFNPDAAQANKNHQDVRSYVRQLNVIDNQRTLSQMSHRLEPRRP
Chain of Lethal(3)malignant brain tumor-like protein 1 (Homo sapiens) (Q9Y468 whole entry, looked up): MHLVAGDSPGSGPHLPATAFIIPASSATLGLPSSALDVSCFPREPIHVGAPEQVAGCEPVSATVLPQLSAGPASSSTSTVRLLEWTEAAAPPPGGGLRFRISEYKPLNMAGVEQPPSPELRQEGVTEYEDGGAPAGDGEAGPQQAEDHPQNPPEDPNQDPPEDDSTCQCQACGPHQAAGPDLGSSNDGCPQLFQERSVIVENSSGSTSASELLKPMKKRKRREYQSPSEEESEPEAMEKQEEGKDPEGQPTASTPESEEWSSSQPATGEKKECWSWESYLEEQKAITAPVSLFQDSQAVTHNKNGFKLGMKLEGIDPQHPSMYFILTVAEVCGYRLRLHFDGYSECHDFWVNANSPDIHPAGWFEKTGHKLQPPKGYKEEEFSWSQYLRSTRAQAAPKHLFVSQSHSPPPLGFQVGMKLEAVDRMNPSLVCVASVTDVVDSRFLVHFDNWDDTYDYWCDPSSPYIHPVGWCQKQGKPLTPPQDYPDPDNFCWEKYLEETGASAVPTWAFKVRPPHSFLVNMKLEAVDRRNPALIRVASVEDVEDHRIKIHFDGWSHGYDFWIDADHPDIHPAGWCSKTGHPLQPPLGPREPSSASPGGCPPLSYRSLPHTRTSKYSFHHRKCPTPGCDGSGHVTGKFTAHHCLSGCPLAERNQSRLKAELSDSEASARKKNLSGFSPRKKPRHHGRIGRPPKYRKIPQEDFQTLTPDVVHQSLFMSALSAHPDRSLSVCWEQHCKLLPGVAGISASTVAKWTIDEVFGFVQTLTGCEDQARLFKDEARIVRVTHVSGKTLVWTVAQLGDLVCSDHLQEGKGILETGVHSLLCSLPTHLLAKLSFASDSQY
Chain of DNA polymerase iota (Homo sapiens) (Q9UNA4 whole entry, looked up): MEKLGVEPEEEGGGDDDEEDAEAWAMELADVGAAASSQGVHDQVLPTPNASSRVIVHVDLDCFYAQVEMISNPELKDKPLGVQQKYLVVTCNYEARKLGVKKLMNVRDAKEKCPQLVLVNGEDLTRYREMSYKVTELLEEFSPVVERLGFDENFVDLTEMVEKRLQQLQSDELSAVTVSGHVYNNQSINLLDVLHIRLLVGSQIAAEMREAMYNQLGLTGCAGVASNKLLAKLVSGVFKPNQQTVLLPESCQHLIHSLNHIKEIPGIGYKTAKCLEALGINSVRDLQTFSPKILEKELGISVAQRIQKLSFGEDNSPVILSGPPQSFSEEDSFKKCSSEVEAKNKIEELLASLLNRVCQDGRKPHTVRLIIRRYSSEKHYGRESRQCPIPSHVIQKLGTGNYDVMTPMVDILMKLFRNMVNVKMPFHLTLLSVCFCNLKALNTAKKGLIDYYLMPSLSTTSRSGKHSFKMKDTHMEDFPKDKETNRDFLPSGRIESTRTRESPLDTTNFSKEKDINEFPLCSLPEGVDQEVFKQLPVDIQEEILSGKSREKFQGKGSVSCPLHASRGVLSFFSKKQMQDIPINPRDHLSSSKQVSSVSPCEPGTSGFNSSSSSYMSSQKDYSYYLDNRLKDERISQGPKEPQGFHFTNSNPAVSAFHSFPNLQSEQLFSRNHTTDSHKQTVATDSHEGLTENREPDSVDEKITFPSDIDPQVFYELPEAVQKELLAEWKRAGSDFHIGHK
Chain of DNA polymerase kappa (Homo sapiens) (Q9UBT6 whole entry, looked up): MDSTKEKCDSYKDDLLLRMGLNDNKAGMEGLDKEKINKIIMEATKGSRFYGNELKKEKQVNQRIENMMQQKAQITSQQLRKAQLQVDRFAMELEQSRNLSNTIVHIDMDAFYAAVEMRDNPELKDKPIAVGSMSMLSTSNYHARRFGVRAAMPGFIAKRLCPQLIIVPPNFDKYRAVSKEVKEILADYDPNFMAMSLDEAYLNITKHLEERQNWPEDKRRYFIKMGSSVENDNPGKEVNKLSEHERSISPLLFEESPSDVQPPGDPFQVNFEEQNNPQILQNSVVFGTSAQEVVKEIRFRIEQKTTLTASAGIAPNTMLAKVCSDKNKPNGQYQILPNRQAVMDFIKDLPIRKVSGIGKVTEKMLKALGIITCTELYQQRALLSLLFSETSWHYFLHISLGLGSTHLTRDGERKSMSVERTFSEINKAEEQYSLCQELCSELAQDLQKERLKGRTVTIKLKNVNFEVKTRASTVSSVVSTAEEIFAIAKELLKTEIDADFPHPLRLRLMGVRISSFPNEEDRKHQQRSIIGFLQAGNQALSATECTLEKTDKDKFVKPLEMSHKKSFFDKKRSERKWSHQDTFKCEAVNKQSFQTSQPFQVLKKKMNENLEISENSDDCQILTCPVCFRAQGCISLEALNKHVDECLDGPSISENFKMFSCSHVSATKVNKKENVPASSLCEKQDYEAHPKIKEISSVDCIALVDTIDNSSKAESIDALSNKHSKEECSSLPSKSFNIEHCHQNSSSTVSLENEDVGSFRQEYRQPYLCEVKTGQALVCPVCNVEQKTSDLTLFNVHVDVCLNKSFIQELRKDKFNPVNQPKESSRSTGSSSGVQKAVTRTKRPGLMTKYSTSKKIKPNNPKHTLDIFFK
Chain of Tumor susceptibility gene 101 protein (Homo sapiens) (Q99816 whole entry, looked up, the tested form may be a part): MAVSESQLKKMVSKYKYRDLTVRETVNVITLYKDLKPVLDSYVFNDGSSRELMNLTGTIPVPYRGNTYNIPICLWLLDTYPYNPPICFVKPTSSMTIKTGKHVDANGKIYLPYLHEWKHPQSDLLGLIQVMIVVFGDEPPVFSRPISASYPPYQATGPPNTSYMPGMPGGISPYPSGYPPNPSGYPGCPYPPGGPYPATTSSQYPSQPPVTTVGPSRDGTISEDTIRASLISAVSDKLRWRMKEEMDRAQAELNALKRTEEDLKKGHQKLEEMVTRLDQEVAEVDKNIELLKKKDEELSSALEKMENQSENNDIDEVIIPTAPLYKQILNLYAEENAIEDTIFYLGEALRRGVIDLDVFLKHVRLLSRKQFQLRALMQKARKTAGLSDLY

Take `Cc1ccc(N=C2NC(=O)/C(=C/C=C/c3ccco3)S2)cc1C`: the Potency in [1] is 21.2 µM (active); in assay [2] it was 47.4 µM (active); in assay [3] it was 47.4 µM (active); in assay [4], 12.6 µM (active). Also, the Potency result in [5] and in assay [7] was “inactive” throughout. Further, the activation was -4% [at 17.1 µM, percent relative to cAMP agonist control] in [6] and 25.8% [at 30.8 µM] in assay [9]. Further, in assay [8], the activity change, negative = inhibition was 5.98% [at 30.8 µM].

In the case of `CC1CCCN(C(=O)c2cccc(S(=O)(=O)Nc3cc(C(F)(F)F)ccc3Cl)c2)C1` (centres undefined), the Potency in assay [4] was 21.3 µM (active); in [7], 26.9 µM (active). Further, the Potency result in [5], in assay [6], in [8] and in assay [9] was “inactive” each time.

Turning to `Cc1[nH]n(-c2ncc(-c3ccccc3)s2)c(=O)c1C(c1ccc(Br)cc1)C(C#N)C#N` (centres undefined), the Potency entry in assay [10], in assay [5] and in assay [7] was “inactive” throughout. Also, in [4], the Potency is 12.6 µM (active). Also, the activation in [6] was 4.64% [at 17.1 µM, percent relative to cAMP agonist control]; in assay [9], 8.62% [at 30.8 µM]. Besides, in [8], the activity change, negative = inhibition is -9.33% [at 30.8 µM].

In the case of `CCN1C(=O)N(S(=O)(=O)C(F)(F)F)[C@@H](c2ccccc2)C(C(=O)OC)=C1C`, the call in assay [11], in [12], in [13], in assay [14] and in assay [15] was inactive. Further, the Potency result in assay [4], in [5], in assay [6], in assay [7], in [8] and in [9] was “inactive” throughout.

For the molecule `CCOc1ccc2nc(S(=O)(=O)NC(=O)C3(C)CCN3C(=O)CCc3cccs3)sc2c1` (centres undefined), the Potency result in [4], in [5] and in assay [7] was “inactive” in each case. The activation is 5.68% [at 17.1 µM, percent relative to cAMP agonist control] in assay [6] and 4.36% [at 30.8 µM] in assay [9]. Besides, the activity change, negative = inhibition in [8] was -20.4% [at 30.8 µM].

`COC(=O)c1cc(Br)c(=O)n(CCc2ccc(F)cc2)c1`: the activity change, negative = inhibition in assay [16] was 4.29% [at 17.2 µM]; in assay [17], -12.1% [at 17.2 µM]. In [18], the Potency is more than 20.6 µM. Moreover, the Potency entry in [4], in assay [5], in assay [6], in [7], in assay [8] and in [9] was “inactive” each time.

For `O=C(Nc1ccccc1C(=O)O)c1cccc(S(=O)(=O)Nc2ccc(Br)cc2)c1`, the Potency was 75.7 µM (active) in [4] and 42.6 µM (active) in [7]. For the same molecule, the Potency result in assay [5], in assay [6], in assay [8] and in [9] was “inactive” in each case.

With `Cc1ccc(NC(=O)Cn2nnc(-c3nc(-c4ccncc4)no3)c2N)c(C)c1`, the Potency result in assay [4], in assay [5], in assay [6], in assay [7], in assay [8] and in assay [9] was “inactive” each time.

In the case of `CN(C(=O)CSc1nc2[nH]ncc2c(=O)[nH]1)c1ccccc1`, the Potency entry in assay [4], in assay [5] and in [7] was “inactive” each time. In addition, the activation in assay [6] was 1.67% [at 17.1 µM, percent relative to cAMP agonist control]; in [9] it was -11.1% [at 30.8 µM]. In assay [8], the activity change, negative = inhibition is -21.3% [at 30.8 µM].

For `O=C(O)C(c1ccccc1)N1C(=O)/C(=C/c2cccs2)SC1=S` (centres undefined), the Potency in assay [4] is 39.8 µM (active). In addition, the Potency entry in assay [5] and in [7] was “inactive” each time. Moreover, the activation in [6] is 2.04% [at 17.1 µM, percent relative to cAMP agonist control]; in [9], 6.75% [at 30.8 µM]. The activity change, negative = inhibition in assay [8] is -23.4% [at 30.8 µM].

For the molecule `N=c1c(S(=O)(=O)c2ccc(Br)cc2)cc2c(=O)n3ccccc3nc2n1Cc1ccccc1`, the Potency entry in assay [19], in assay [5] and in [7] was “inactive” throughout. Besides, the Potency in assay [4] was 50.1 µM (active). In addition, the activation in [6] was -5.31% [at 17.1 µM, percent relative to cAMP agonist control]; in assay [9], 9.82% [at 30.8 µM]. Moreover, in [8], the activity change, negative = inhibition is -6.58% [at 30.8 µM].
